Results: ChEMBL document CHEMBL3988442, “University of Dundee, Small-Polar-MMV Screening Library” (2021)
The whole screen tested about 48,000 compounds, of which about 13,000 (27%) showed an effect of 50% or more. The list shows a part of the results.

Test system: Wolbachia pipientis
Experiment: Anti-Wolbachia Cell-Based Screen
Type: functional
Parameters: scale not given: in the data most compounds retested in dose-response had high values
Conditions: 5 µM

SMILES | Percent Effect
COCCN1CCC12CCN(C(=O)Cc1cccs1)C2.O=C(O)C(F)(F)F (stereo not drawn) | 10.38%
CC(=O)c1cc(CC(=O)N2CCN(CCOc3ccccc3)CC2)cs1 | -5.45%
Cc1ccc(CN2CC[C@@H]3[C@@H]2CCN3C(=O)Cc2cccs2)o1.O=C(O)C(F)(F)F | 90.39%
CC(Cc1cccc(Cl)c1)NC(=O)NCc1ncnn1C (stereo not drawn) | -5.872%
N#Cc1cccnc1NCCNC(=O)N1CCN2CCCCC2C1 (stereo not drawn) | -6.324%
CN1CCN(C(=O)Cc2csc(-c3ccsc3)n2)C(c2ccccc2)C1 (stereo not drawn) | -6.196%
CC[C@H](C)[C@@H](CO)NC(C)Cc1ccc(F)cc1 (stereo partly drawn) | 95.88%
Cc1ncsc1CN1C[C@@H]2CCCO[C@@H]2[C@H](Nc2ccccn2)C1.O=C(O)C(F)(F)F.O=C(O)C(F)(F)F | 103.9%
Cc1cccc(CN2CCC3(CCCN(CC(=O)N(C)C)C3)C2)n1.O=C(O)C(F)(F)F (stereo not drawn) | 2.241%
COC(=O)CNC(=O)c1cn(Cc2ccccc2F)nn1 | 4.551%
COCCN1CCN(S(C)(=O)=O)Cc2ccc(C)nc21.O=C(O)C(F)(F)F | 1.772%
Cl.Cl.c1cc(CN2CCO[C@@H]3CNC[C@@H]32)cs1 | -7.592%
Cc1cc(NC2CC3(CCN(Cc4ncccc4F)C3)C2)ncn1 (stereo not drawn) | 100.5%
O=C(C1CCC1)N1CCC2(CC1)CNCCO2 | -23.25%
COc1cc(OC)cc(C2SCC(=O)Nc3ccsc32)c1 (stereo not drawn) | -4.704%
CC(=O)NC(C)C(=O)NCc1ccc(N2CCNC(=O)C2)cc1 (stereo not drawn) | 100.5%
CN1C(=O)CC2(CCNCC2)c2ccccc21 | -12.38%
Cn1cc(CN2CCN3C[C@H](Oc4cccnc4)C[C@H]3C2)cn1 | -3.726%
CCCN1CCN(C(=O)c2ccnc(N)c2)[C@H]2CS(=O)(=O)C[C@H]21 | -9.553%
Cc1cc(C)c(CNc2nc3ccccc3cc2CO)c(=O)[nH]1 | 34.93%
O=C(c1onc2ccccc12)N1CCC2(CCCNC2)C1 (stereo not drawn) | 102.5%
Cc1cc(CN2C[C@@H]3CN(C(=O)c4ccsc4)CCO[C@@H]3C2)no1.O=C(O)C(F)(F)F | 15.19%
O=C(c1ccco1)N1CCO[C@@H]2CNC[C@@H]21 | 105.9%
CC(C)CNC(=O)N1CCOC2(CCNCC2)C1 | -1.344%
CC(C)CNC(=O)N1C[C@@H]2CCCN[C@@H]2C1 | -10.44%
Cc1ncc2c(c1C(=O)O)CCN(c1ncc(F)cn1)C2.O=C(O)C(F)(F)F | -15.02%
COCCNc1nc2c(c(NCc3cnc(C)c(C)c3)n1)CCNCC2 | 2.827%

SMILES | Percent Effect
COCCn1c(C(=O)NC(C(N)=O)C(C)C)cc2ccccc21 (stereo not drawn) | -3.087%
Cc1noc(C)c1CN1CC[C@H]2OCC[C@@]2(C(=O)N2CCCO2)C1.O=C(O)C(F)(F)F | -1.065%
Cc1cnc(N2CCc3c(cnc(C)c3C(=O)O)C2)nc1.O=C(O)C(F)(F)F | -4.301%
COc1c(CNCCc2c[nH]c3cc(F)ccc23)c(C(C)C)nn1C | 79.98%
CN1C(=O)CCC12CCCN(Cc1nccs1)C2.O=C(O)C(F)(F)F (stereo not drawn) | 0.9809%
Cc1cc(C(=O)N2CCC3(CCN3Cc3ccc(F)cc3)C2)no1.O=C(O)C(F)(F)F (stereo not drawn) | -18.68%
COc1ncccc1CN1C[C@@H]2CN(c3ncccn3)C[C@@H]2C1 | 110.4%
Cc1nc(CN2CCC23CCN(C(=O)c2ccncc2)CC3)cs1 | -6.735%
CC[C@]12CN3C[C@](CC)(CN(C1)C3c1[nH]c(=O)[nH]c(=O)c1C)C2=O (stereo partly drawn) | 112.4%
Cc1ncc(CN2CCN(C(=O)N(C)C)[C@@H]3CS(=O)(=O)C[C@@H]32)cn1 | 93.36%
COCCN1CCN(S(=O)(=O)C2CC2)Cc2cccnc21 | 114%
Cc1nc(CN2C[C@@H]3CN(C(=O)c4ccncc4)C[C@@H]3C2)cs1 | 103.2%
Cc1csc(CN2CCC[C@]3(C[C@H](Oc4ccccn4)CO3)C2)n1.O=C(O)C(F)(F)F.O=C(O)C(F)(F)F | -0.2968%
O=C1CO[C@H]2CN(C3CCOCC3)C[C@H]2N1Cc1ccccn1 | -4.247%
CS(=O)(=O)N1CCC2(CCCN(Cc3ccccn3)C2)C1.O=C(O)C(F)(F)F.O=C(O)C(F)(F)F (stereo not drawn) | -1.492%
Cc1cc(N2CCC(NC(C)Cc3ccsc3)CC2)nc(N)n1 (stereo not drawn) | -1.435%
Cl.O=C(N[C@H]1CN[C@H]2CCCO[C@H]21)c1ccno1 | -7.03%
CC[C@@H]1N(Cc2ccncc2)CCC[C@]12CCC(=O)N2C.O=C(O)C(F)(F)F.O=C(O)C(F)(F)F | 105.4%
O=C(O)C(F)(F)F.O=C(O)C(F)(F)F.c1ccc(O[C@@H]2CC[C@H]3[C@H]2OCCN3CC2CCOCC2)nc1 | -13.85%
Cc1ccc(N2CCO[C@H]3CN(Cc4ccccn4)C[C@H]32)nn1.O=C(O)C(F)(F)F.O=C(O)C(F)(F)F.O=C(O)C(F)(F)F | -12.44%
CCOCCN1C[C@@H]2CCCO[C@@H]2[C@H](NC(=O)c2cnoc2C)C1.O=C(O)C(F)(F)F | 102.3%
Cc1cccc(-n2nnnc2C2(NCc3ccco3)CCCCC2)c1 | 79.56%
COCC(=O)NC[C@H]1C[C@@H]2CCN1C[C@@H]2c1cc(-c2cccs2)nn1C | -7.322%
Cc1cc(CN2CC[C@H]3OCC[C@@]3(C(=O)N3CCOCC3)C2)no1 | 107.8%
O=C([C@@H]1CC[C@@H]2[C@@H](CCN2Cc2ccncc2)O1)N1CCCCO1 | -7.886%
COCCCN1CCCC12CCN(c1ncccn1)CC2.O=C(O)C(F)(F)F | 8.313%
